Inconclusive results are not listed. Activity calls are given as the source filed them. Unless noted, calls follow the shape of the dose curve; as a rule, active = well fitted curve in the direction sought with a large enough effect in the repeat runs; inconclusive = weak or mixed curves; inactive = no such curve, though single readings can be large; an effect the other way counts as inactive or inconclusive.
Tests used:
[1] = qHTS assay to identify aromatase inhibitors - cell viability counter screen (AID 743084);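 also: cells stimulated with testosterone during compound exposure; nearly all actives have a fitted effect of over 55% in size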
[2] = qHTS assay to identify small molecule that activate the aryl hydrocarbon receptor (AhR) signaling pathway - cell viability counter screen (AID 743086);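 also: HepG2 liver cells carrying the AhR DRE luciferase reporter; series mostly up to about 70 µM; nearly all actives have a fitted effect of over 45% in size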
Method in brief: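 HepG2-AhR-luc (HG2L7.5c1) cells, 4000/well, treated 24 h at 37 C with compound; viability measured as CellTiter-Fluor fluorescence after 30 min in the same wells as the luciferase read.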

[3] = molecular target: Peroxisome proliferator-activated receptor gamma (Homo sapiens) (UniProt P37231); experiment: qHTS assay to identify small molecule agonists of the peroxisome proliferator-activated receptor gamma (PPARg) signaling pathway (AID 743094; active = well fitted activation curve with a large enough effect in the signal ratio in the repeat runs, not every such curve was filed as active; the % refers to the signal ratio)
Peroxisome proliferator-activated receptor gamma (Homo sapiens), sequence (P37231 whole entry, looked up): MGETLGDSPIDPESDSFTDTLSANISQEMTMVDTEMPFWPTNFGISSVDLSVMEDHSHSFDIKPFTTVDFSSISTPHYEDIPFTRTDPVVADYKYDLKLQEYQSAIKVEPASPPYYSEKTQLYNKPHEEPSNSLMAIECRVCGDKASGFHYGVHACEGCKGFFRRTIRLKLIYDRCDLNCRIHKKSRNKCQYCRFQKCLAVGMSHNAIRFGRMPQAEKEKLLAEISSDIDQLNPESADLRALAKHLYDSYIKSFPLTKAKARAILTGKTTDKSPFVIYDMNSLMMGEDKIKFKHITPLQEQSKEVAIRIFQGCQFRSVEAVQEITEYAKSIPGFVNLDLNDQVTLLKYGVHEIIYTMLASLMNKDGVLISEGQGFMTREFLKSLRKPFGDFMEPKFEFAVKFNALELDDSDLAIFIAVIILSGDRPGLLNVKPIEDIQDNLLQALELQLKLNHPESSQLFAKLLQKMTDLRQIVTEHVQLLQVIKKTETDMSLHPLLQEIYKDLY
Method in brief: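 Cell-based bla reporter, HEK293H background, PPARg-driven UAS. Pre-incubation 5 h, 37C, 5% CO2. Compound 17 h, 37C. Substrate 1 h RT; fluorescence.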

[4] = molecular target: Peroxisome proliferator-activated receptor gamma (Homo sapiens) (UniProt P37231); experiment: qHTS assay to identify small molecule antagonists of the peroxisome proliferator-activated receptor gamma (PPARg) signaling pathway (AID 743191; calls by dose curve; also: series mostly up to about 63 µM; nearly all actives have a fitted effect of over 30% in size)
Method in brief: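 GeneBLAzer PPARg UAS-bla HEK293H cells, 5 h post-plating, exposed to compounds 17 h at 37C. LiveBLAzer B/G FRET substrate added for 1 h at room temperature; beta-lactamase reporter read by fluorescence intensity.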

[5] = qHTS assay to identify small molecule antagonists of the peroxisome proliferator-activated receptor gamma (PPARg) signaling pathway - cell viability counter screen (AID 743194); also: nearly all actives have a fitted effect of over 55% in size
Method in brief: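 Cytotoxicity counter screen in PPARg-bla HEK293H cells, same wells as reporter assay. Compounds plus 50 nM rosiglitazone (final) for 17 h at 37 C, then viability read by CellTiter-Glo luminescence.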

[6] = qHTS assay for small molecule agonists of the antioxidant response element (ARE) signaling pathway (AID 743202; active = well fitted activation curve with a large enough effect in the signal ratio in the repeat runs, not every such curve was filed as active; the % refers to the signal ratio)
Method in brief: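 HepG2 ARE-bla cells; 16 h treatment at 37 C; FRET-based beta-lactamase fluorescence read after 2 h substrate incubation at room temperature.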

[7] = qHTS assay for small molecule agonists of the antioxidant response element (ARE) signaling pathway - cell viability counter screen (AID 743203; calls by dose curve; also: nearly all actives have a fitted effect of over 55% in size)
Method in brief: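 Measured in the same wells as the beta-lactamase ARE reporter, this read-out is CellTiter-Glo luminescence from HepG2 ARE-bla cells given compounds for 16 hrs.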

[8] = qHTS assay for small molecule activators of the heat shock response signaling pathway - cell viability counter screen (AID 743209); also: nearly all actives have a fitted effect of over 50% in size
Method in brief: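 Same-well multiplex: after 2.5 h room-temperature incubation with LiveBLAzer B/G substrate and fluorescence reading, CellTiter-Glo reagent was added to HSE-bla HeLa cells that had received compound for 5 h at 37 C; luminescence read after 30 min.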

[9] = qHTS assay for small molecule activators of the heat shock response signaling pathway (AID 743210; active = well fitted activation curve with a large enough effect in the signal ratio in the repeat runs, with a control signal flat, not every such curve was filed as active; the % refers to the signal ratio;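 also: HeLa cells with beta-lactamase reporter driven by heat shock elements; series mostly up to about 63 µM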)
Method in brief: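 Following overnight attachment, HSE-bla HeLa cells received test compounds for 5 h at 37 C; beta-lactamase activity was then detected via FRET substrate fluorescence.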

[10] = qHTS assay to identify small molecule agonists of the peroxisome proliferator-activated receptor delta (PPARd) signaling pathway - cell viability counter screen (AID 743211); also: nearly all actives have a fitted effect of over 55% in size
Method in brief: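 qHTS cell viability: PPARd-bla HEK293H; 17 h cpd, 37C; CellTiter-Glo, luminescence at 30 min RT.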

[11] = qHTS assay to identify small molecule agonists of the farnesoid-X-receptor (FXR) signaling pathway - cell viability counter screen (AID 743218); also: nearly all actives have a fitted effect of over 45% in size
Method in brief: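 Readout: CellTiter-Glo luminescence, 30 min RT, multiplexed after the FXR-bla FRET reading. HEK 293T FXR-UAS-bla cells received compound 5 h post-plating and were incubated 16 h at 37 C.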

[12] = molecular target: Bile acid receptor (Homo sapiens) (UniProt Q96RI1); experiment: qHTS assay to identify small molecule agonists of the farnesoid-X-receptor (FXR) signaling pathway (AID 743220; active = well fitted activation curve with a large enough effect in the signal ratio in the repeat runs, not every such curve was filed as active; the % refers to the signal ratio)
Bile acid receptor (Homo sapiens), sequence (Q96RI1 whole entry, looked up): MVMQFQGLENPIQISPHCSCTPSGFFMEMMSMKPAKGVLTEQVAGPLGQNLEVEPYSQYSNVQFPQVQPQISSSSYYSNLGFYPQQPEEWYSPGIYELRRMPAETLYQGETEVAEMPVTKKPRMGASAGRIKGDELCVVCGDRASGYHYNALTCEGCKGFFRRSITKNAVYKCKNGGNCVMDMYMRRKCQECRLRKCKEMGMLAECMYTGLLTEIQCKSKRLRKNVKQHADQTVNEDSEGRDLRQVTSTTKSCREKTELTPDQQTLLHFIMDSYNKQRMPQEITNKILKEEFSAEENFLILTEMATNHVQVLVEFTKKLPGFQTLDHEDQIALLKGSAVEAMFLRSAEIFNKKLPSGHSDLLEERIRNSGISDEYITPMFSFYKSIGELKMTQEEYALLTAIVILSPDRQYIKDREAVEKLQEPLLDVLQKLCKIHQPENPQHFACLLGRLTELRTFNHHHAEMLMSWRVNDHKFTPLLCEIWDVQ
Method in brief: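 FXR-UAS-bla HEK 293T cells carrying a UAS-driven beta-lactamase reporter were plated for 5 h at 37C/5% CO2, then exposed to DMSO-dissolved Tox21 10K compounds for 16 h at 37C. A LiveBLAzer B/G FRET substrate was loaded for 2 h at room temperature before fluorescence reading.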

[13] = qHTS assay to identify small molecule antagonists of the farnesoid-X-receptor (FXR) signaling pathway - cell viability counter screen (AID 743221; active = well fitted cell-killing curve with a large enough effect in the repeat runs, not every such curve was filed as active; also: nearly all actives have a fitted effect of over 50% in size)
Method in brief: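 After a 5 h settling period, FXR-bla HEK 293T cells receive compound and chenodeoxycholic acid (50 uM final) and incubate 16 h at 37 C; CellTiter-Glo luminescence, read after 30 min at room temperature, reports cell viability.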

[14] = molecular target: Vitamin D3 receptor (Homo sapiens) (UniProt P11473); experiment: qHTS assay to identify small molecule agonists of the vitamin D receptor (VDR) signaling pathway (AID 743222; calls by dose curve)
Vitamin D3 receptor (Homo sapiens), sequence (P11473 whole entry, looked up): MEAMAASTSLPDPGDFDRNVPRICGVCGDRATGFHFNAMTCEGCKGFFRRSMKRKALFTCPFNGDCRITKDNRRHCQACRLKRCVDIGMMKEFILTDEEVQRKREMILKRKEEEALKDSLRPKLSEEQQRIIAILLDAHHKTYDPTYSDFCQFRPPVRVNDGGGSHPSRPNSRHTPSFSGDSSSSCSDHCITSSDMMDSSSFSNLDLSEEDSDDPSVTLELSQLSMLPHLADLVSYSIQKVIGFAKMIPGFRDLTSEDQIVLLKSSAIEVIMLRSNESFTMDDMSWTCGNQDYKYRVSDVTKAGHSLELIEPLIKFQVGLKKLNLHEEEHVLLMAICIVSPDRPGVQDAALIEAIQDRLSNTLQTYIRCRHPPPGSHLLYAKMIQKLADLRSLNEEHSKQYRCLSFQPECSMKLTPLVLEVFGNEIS
Method in brief: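 Following 4 h attachment at 37C, VDR-bla cells (2,000 per well) received DMSO-dissolved compounds or controls. After 16 h incubation, LiveBLAzer B/G FRET substrate was added and fluorescence read 2 h later at room temperature.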

[15] = molecular target: Vitamin D3 receptor (Homo sapiens) (UniProt P11473); experiment: qHTS assay to identify small molecule antagonists of the vitamin D receptor (VDR) signaling pathway (AID 743223; active = well fitted inhibition curve with a large enough effect in the signal ratio in the repeat runs, not every such curve was filed as active; the % refers to the signal ratio)
Method in brief: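 Reporter line VDR-bla; stimulus 1alpha,25-(OH)2 vitamin D3, 3 nM final; compound co-addition, 16 h 37C/5% CO2; LiveBLAzer B/G substrate 2 h RT; fluorescence intensity.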

[16] = molecular target: Aryl hydrocarbon receptor (Homo sapiens) (UniProt P35869); experiment: qHTS assay to identify small molecule that activate the aryl hydrocarbon receptor (AhR) signaling pathway (AID 743085);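 also: HG2L7.5c1 human HepG2 liver cells with stably integrated DRE-driven firefly reporter; series mostly up to about 70 µM; nearly all actives have a fitted effect of over 15% in size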
Aryl hydrocarbon receptor (Homo sapiens), sequence (P35869 whole entry, looked up): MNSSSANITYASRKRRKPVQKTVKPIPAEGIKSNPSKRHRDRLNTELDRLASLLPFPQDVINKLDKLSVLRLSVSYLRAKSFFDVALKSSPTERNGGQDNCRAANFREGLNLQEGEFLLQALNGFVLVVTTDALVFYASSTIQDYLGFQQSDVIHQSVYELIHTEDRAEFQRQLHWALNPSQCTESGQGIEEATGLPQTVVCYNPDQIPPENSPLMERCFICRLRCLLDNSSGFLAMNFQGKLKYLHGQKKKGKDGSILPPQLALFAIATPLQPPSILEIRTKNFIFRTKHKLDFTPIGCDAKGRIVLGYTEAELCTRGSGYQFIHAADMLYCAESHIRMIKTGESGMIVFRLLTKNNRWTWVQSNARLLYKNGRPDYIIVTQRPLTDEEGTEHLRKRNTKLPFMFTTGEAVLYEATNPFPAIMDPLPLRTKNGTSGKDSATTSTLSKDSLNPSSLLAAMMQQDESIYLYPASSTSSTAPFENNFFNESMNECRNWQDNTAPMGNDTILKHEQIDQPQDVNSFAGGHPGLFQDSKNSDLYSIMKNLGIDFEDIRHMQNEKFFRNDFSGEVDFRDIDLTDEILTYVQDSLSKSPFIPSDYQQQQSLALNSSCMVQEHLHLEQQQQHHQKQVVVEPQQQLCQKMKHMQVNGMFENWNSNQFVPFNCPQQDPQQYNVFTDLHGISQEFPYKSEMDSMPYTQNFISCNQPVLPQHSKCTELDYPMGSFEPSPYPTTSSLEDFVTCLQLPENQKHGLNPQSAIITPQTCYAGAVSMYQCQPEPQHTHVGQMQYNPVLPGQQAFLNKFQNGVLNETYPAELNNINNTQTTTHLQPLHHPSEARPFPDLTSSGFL
Method in brief: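 AhR agonist activity is inferred from enhanced light output of a DRE-controlled firefly luciferase reporter in HepG2 cells, measured with ONE-Glo following 24 h treatment at 37C.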

[17] = molecular target: Peroxisome proliferator-activated receptor delta (Homo sapiens) (UniProt Q03181); experiment: qHTS assay to identify small molecule agonists of the peroxisome proliferator-activated receptor delta (PPARd) signaling pathway (AID 743212; calls by dose curve)
Peroxisome proliferator-activated receptor delta (Homo sapiens), sequence (Q03181 whole entry, looked up): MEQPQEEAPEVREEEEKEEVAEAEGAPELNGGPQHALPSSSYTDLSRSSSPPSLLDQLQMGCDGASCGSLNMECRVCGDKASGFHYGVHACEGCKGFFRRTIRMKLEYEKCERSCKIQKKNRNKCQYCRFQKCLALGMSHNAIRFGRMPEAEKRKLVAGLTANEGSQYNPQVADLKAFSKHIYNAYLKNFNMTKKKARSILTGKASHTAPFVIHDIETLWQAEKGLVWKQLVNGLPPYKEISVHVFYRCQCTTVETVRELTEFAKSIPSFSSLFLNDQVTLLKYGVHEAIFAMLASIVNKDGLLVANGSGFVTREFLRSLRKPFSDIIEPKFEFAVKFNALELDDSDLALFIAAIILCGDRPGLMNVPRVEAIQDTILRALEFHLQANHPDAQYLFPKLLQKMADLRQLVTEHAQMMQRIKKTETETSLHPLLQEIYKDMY
Method in brief: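 Tox21 library screened in GeneBLAzer PPARd UAS-bla HEK293H cells. After compound treatment at 37 C, a FRET-based beta-lactamase substrate was applied for 2 h and fluorescence recorded.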

[18] = qHTS assay to identify small molecule antagonists of the peroxisome proliferator-activated receptor delta (PPARd) signaling pathway - cell viability counter screen (AID 743213); also: nearly all actives have a fitted effect of over 50% in size
Method in brief: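 Viability counter-screen, qHTS format: PPARd-bla HEK293H, L165041 300 nM final, 17 h compound exposure at 37 C, CellTiter-Glo luminescence after 30 min RT.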

[19] = molecular target: Peroxisome proliferator-activated receptor delta (Homo sapiens) (UniProt Q03181); experiment: qHTS assay to identify small molecule antagonists of the peroxisome proliferator-activated receptor delta (PPARd) signaling pathway (AID 743215; active = well fitted inhibition curve with a large enough effect in the signal ratio in the repeat runs, not every such curve was filed as active; the % refers to the signal ratio;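 also: cells stimulated with agonist L165041 at 300 nM final during compound exposure; series mostly up to about 62 µM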)
Method in brief: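 Fluorescence from cleaved LiveBLAzer B/G FRET substrate (2 h, room temperature) reports PPARd-driven beta-lactamase in HEK293H UAS-bla cells. Cells had been treated 17 h at 37 C with compound plus 300 nM final L165041.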

[20] = molecular target: Bile acid receptor (Homo sapiens) (UniProt Q96RI1); experiment: qHTS assay to identify small molecule antagonists of the farnesoid-X-receptor (FXR) signaling pathway (AID 743217; active = well fitted inhibition curve with a large enough effect in the signal ratio in the repeat runs, not every such curve was filed as active; the % refers to the signal ratio)
Method in brief: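 FRET fluorescence after 2 h room-temperature LiveBLAzer loading gives the readout. Prior step: FXR-bla HEK 293T cells, seeded and incubated 5 h, received test compounds plus 50 uM final CDCA for 16 h at 37 °C.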

Measured: Potency

Cc1ccnc(NS(=O)(=O)c2ccc(N)cc2)n1
inactive: [1] | [2] | [3] | [4] | [5] | [6] | [7] | [8] | [9] | [10] | [11] | [12] | [13] | [14] | [15]

CC1CCC(CO)CC1 (centres undefined)
inactive: [1] | [16] | [5] | [6] | [7] | [8] | [9] | [10] | [17] | [18] | [19] | [11] | [13] | [14] | [15]

C[N+](C)(CCOc1ccccc1)Cc1cccs1
inactive: [1] | [16] | [6] | [7] | [9] | [10] | [19] | [11] | [13] | [14] | [15]

CC(C)(C#N)Nc1nc(Cl)nc(NC2CC2)n1
inactive: [1] | [2] | [3] | [4] | [5] | [6] | [7] | [9] | [10] | [17] | [18] | [19] | [20] | [11] | [12] | [13] | [14]

CN1C(C)(C)CC(O)CC1(C)C
inactive: [1] | [2] | [3] | [5] | [6] | [7] | [8] | [9] | [10] | [17] | [18] | [19] | [11] | [12] | [13] | [14] | [15]

CCCCCCCCCCCCSC
inactive: [1] | [2] | [3] | [4] | [5] | [7] | [8] | [9] | [10] | [18] | [11] | [12] | [13]

Cc1ccc(C(=O)Nc2ccc(S(=O)(=O)O)c3cc(S(=O)(=O)O)cc(S(=O)(=O)O)c23)cc1NC(=O)c1cccc(NC(=O)Nc2cccc(C(=O)Nc3cc(C(=O)Nc4ccc(S(=O)(=O)O)c5cc(S(=O)(=O)O)cc(S(=O)(=O)O)c45)ccc3C)c2)c1
inactive: [1] | [2] | [3] | [4] | [6] | [7] | [8] | [9] | [10] | [17] | [19] | [11] | [13] | [14] | [15]

O=S(=O)(O)c1cccc(S(=O)(=O)O)c1
inactive: [1] | [2] | [3] | [4] | [5] | [7] | [8] | [10] | [17] | [11] | [13] | [15]

N[C@H](C(=O)O)[C@@H](O)c1ccc(O)c(O)c1
inactive: [1] | [2] | [3] | [4] | [5] | [7] | [9] | [10] | [17] | [11] | [12] | [13] | [14] | [15]

Source: PubChem BioAssay (Tox21)
